Vaccinia pol inh = vaccinia E9 polymerase processive synthesis inhibition; normalized absorbance, % (no concentration beside the values); actives 0.94% (n = 46,000); in vitro processive DNA synthesis, absorbance read-out; hits give low values; in the data active means normalized absorbance mostly below about 85%, no sharp cut-off; inactive means mostly above about 86%
Starred values were filed as active, the others as inactive. Shown is part of a subset that was picked to be rich in hits.

SMILES | Vaccinia pol inh
CC(C)(C)OC(=O)N1CCCC1C(=O)Oc1ccc2c(=O)c(-c3ccc4c(c3)OCCO4)coc2c1 (configuration not stated) | 99.9
CCOC(=O)c1cnc2ccc(F)cc2c1NCc1cccnc1 | 94.2
CC1CCCCN1C(=O)CSc1nc2ccccc2n1-c1ccccc1 (configuration not stated) | 97.6
COC(=O)C(NC(=O)Nc1ccccc1)C(C)C (configuration not stated) | 100.9
C/C(=N\N)c1ccc2ccccc2c1 | 83.0*
O=C(Nc1ccc(Cl)cc1)C1=Cc2ccccc2OC1 | 64.6*
CN(C)c1ccc(C(=O)OCC(=O)NC2CC2)cc1 | 106.6
CN(C)Cc1c[nH]c2ccccc12 | 98.5
Cc1ccc2c(c1)-c1c(ssc1=Nc1ccc(S(N)(=O)=O)cc1)C(C)(C)N2 | 100.1
O=C1/C(=C\c2ccc(Br)o2)CC/C1=C/c1ccc(Br)o1 | 19.3*
O=C(O)c1ccccc1-c1nc2ccccc2s1 | 98.8
Cc1nc2ccccc2cc1C(=O)NCc1cccnc1 | 114.3
COC(=O)C(C(=O)OC)C(Nc1ccccc1)c1ccccc1 (configuration not stated) | 20.0*
CN(/N=C1/CCN(C2CCCCC2)C1=O)c1ccc(Cl)cc1 | 96.8
Cc1c(-c2ccc3ccccc3n2)sc2ncnn12 | 93.3
COc1ccccc1OCCn1cc(/C=C2/SC(=S)NC2=O)c2ccccc21 | 100.0
CC(C)(O)C12CC3CC(C1)CC(C(C)(C)O)(C3)C2 | 100.7
CC(C)NC(=O)C[n+]1csc2ccccc21 | 100.6
CSc1cccc(NC(=O)CSc2ncccc2C(=O)OC(C)C)c1 | 101.8
CCN(CC)S(=O)(=O)c1ccc(C(=O)Nc2nccs2)cc1 | 85.6*
C/C(CSC(=O)c1c(-c2c(F)cccc2Cl)noc1C)=N\O | 96.4
O=C(O)C1CCN(S(=O)(=O)c2ccccc2)CC1 | 101.9
Brc1ccc(CSc2nccn2Cc2ccccc2)cc1 | 91.2
Cc1c(S(=O)(=O)c2ccc(Cl)cc2)csc1C(=O)Nc1cc(C(F)(F)F)ccc1N1CCCC1 | 111.8
O=C(c1ccccc1)c1ccc(NC(=O)c2cccs2)cc1 | 90.7
SMILES | Vaccinia pol inh
CN(C)CCNC(=O)c1cc2c(s1)-c1ccc(Cl)cc1SC2 | 54.8*
O=C(/C=C/c1ccco1)NCCc1ccccc1 | 102.2
CC(=O)Nc1ccc(NC(=O)CCC(=O)c2ccccc2)cc1 | 99.9
COC(=O)CSc1nc(-c2ccccc2)cc(-c2ccccc2)c1C#N | 99.3
CCOc1ccc(-c2nc(=S)[nH][nH]2)cc1 | 101.1
COc1ccc(Nc2cc(C(F)(F)F)ccc2Cl)c(C(=O)O)c1 | 59.6*
S=c1nc2[nH]c(=S)[nH]c(=S)c2c(-c2ccco2)[nH]1 | 60.2*
C/C(=C\C(=O)Nc1ccccc1)N1CCOCC1 | 100.9
CC(CCc1ccccc1)NCc1c(C(=O)O)n(Cc2ccc(F)cc2Cl)c2ccccc12 (configuration not stated) | 95.9
NNc1nc2c3c(ccc2s1)CCCC3 | 93.0
CN1C(=O)/C(=C/c2cn(CC(=O)O)c3ccccc23)c2ccccc21 | 73.1*
Cc1cc2c(=O)n(CC(=O)NCC(=O)N3CCCCC3)cnc2s1 | 109.2
Cc1ccc2c(Cl)cc(Cl)c(OCC(=O)N(C)Cc3ccccc3)c2n1 | 99.6
NCCCc1nc2ccc(Cc3ccc4nc(CCCN)[nH]c4c3)cc2[nH]1 | 77.4
Cc1cccc(NC(=O)COC(=O)/C=C/c2ccc(F)cc2)c1C | 100.5
CN(C(=O)c1cc(-c2cccs2)nc2ccccc12)c1ccccc1 | 106.9
CCN(c1cccc(C)c1)c1ccccc1C | 99.1
Cc1cc(SCC(=O)OCC(=O)N2CCCC2)c(C)cc1Br | 92.7
Cc1csc2c(N3CC(C)OC(C)C3)ncnc12 (configuration not stated) | 100.4
CC1CCCC(C)N1CCNc1nc2ccccc2c2nc(-c3ccccc3)nn12 (configuration not stated) | 58.9*
CC(C)N=Cc1c(O)[nH]c2ccccc12 | 99.7
CC(=C/C(=O)O)/C=C/c1ccccc1 | 100.9
O=C(O)CCCc1ccc2ccc3cccc4ccc1c2c34 | 79.8*
CC(Nc1ccccc1)C(=O)Nc1cc(C(F)(F)F)ccc1Cl (configuration not stated) | 99.9
O=C(Cn1c(=O)n2nc(-c3ccccc3)nc2c2ccccc21)c1ccc(Br)cc1 | 104.1
SMILES | Vaccinia pol inh
Cc1cc(C)c(C(=O)Cn2c(=S)[nH]c3ccccc32)c(C)c1 | 100.1
CCOC(=O)CSc1nc(C2CC2)cc(-c2ccccc2)c1C#N | 99.0
O=S(=O)(Nc1ccccn1)c1ccc2c(c1)OCCO2 | 100.7
CCN1/C(=C/c2ccc3ccccc3[n+]2CC)Sc2cc(NC(C)=O)ccc21 | 39.2*
O=C(O)CN1C(=O)/C(=C\c2ccsc2)SC1=S | 97.1
Nc1c(C(=O)Nc2ccc(Cl)cc2)oc2ccccc12 | 99.9
COc1ccc2c(c1)C(C)=CC(C)(C)N2 | 99.6
CCN1C(=O)/C(=C2\SC(=S)N(C3CCCC3)C2=O)c2cc(Br)ccc21 | 88.1
NC(=O)c1cc[n+](CC2=C(C(=O)O)N3C(=O)C(NC(=O)C(c4ccccc4)S(=O)(=O)[O-])C3SC2)cc1 (configuration not stated) | 83.3*
CCCc1c(C(=O)Sc2ccc(Cl)cc2)cnn1-c1ccccc1 | 110.0
CC1CCc2[nH]c3ccc(C(=O)O)cc3c2C1 (configuration not stated) | 100.0
O=C(/C=C/c1ccco1)C1(O)CCCCC1 | 91.2
O=C(CC(=O)c1ccccc1)Nc1cc(C(F)(F)F)ccc1Cl | 99.6
CN(C)c1ccc(C(=C2C=CC(=[N+](C)C)C=C2)c2ccc(N(C)C)cc2)cc1 | 49.3*
Cc1c(C(=O)O)cc(-c2ccccc2)n1CCSCc1c(F)cccc1Cl | 81.6*
CN(C)c1ccc(N/C=C2/CCCC2=O)cc1 | 100.1
Cc1ccccc1NC1=NCCS1 | 107.9
CC(C)(CO)NCC(O)Cn1c2ccccc2c2ccccc21 (configuration not stated) | 65.0*
CC(C)N1C(=O)S/C(=C/c2cc(Br)c(OCC(=O)O)c(Br)c2)C1=O | 100.2
O=C(NCCCN1CCCCC1)c1ccc(-n2c(-c3ccccc3)cc3c2CCCC3)cc1 | 98.6
COC(=O)c1sccc1NC(C)=O | 115.7
O=C(O)c1c2ccccc2cc2ccccc12 | 99.6
Cc1ccc(N2C(=O)CC(Nc3ccc(N4CCOCC4)cc3)C2=O)c(C)c1 (configuration not stated) | 96.5
C(=NCc1ccccc1)c1cn(-c2ccccc2)nc1-c1cccnc1 | 98.2
CCOc1ccccc1N(C)S(=O)(=O)c1ccc2c(c1)SC(C)C(=O)N2 (configuration not stated) | 88.4
SMILES | Vaccinia pol inh
CCC(C(=O)NC1CCCc2ccccc21)n1nc(C)n2c(cc3sccc32)c1=O (configuration not stated) | 101.1
O=C(Nc1ccc(N2CCCCC2)cc1)C1CCCCC1 | 93.8
CC(C)Sc1nnc(Cc2cc(=O)[nH]c(=O)[nH]2)n1-c1ccc(F)cc1 | 97.6
CCOc1ccc(N)cc1OCC | 101.1
Cc1cccc2nc(CSCc3ccco3)cn12 | 79.8
O=c1/c(=C/C=C/c2ccccc2)sc2nc3ccccc3n12 | 100.4
Nc1ccc(C(=O)OCC(=O)c2ccc(Br)cc2)c(O)c1 | 104.9
Cc1ccc2c(c1)c1nc3ccccc3nc1n2CC(=O)O | 75.3
O=C1Nc2ccccc2/C1=C\C1=Cc2ccccc2OC1 | 92.4

Screening results as filed in PubChem BioAssay.
